In PubChem BioAssay:
A number with no mark means an inactive call.

Assay: budding yeast growth changes without added modifier – OD600, strain BY4716, 24 h, basal condition, primary screen (AID 1173)
Conditions: S. cerevisiae BY4716 growth, OD600, 24 h; higher = more signal, called active from +8 up or from −8 down

| Compound | z-score |
| --- | --- |
| COC(=O)[C@H](C)NC(=O)CCC1CC(OC(=O)NCCc2ccc(F)cc2)CC2(CCCC(COC(=O)NCCc3ccc(Cl)cc3)O2)O1 (some centres not stated) | 0.592 |
| COc1ccccc1CN1C(=O)c2ccccc2[C@@H](C(=O)NCC(F)(F)F)[C@@H]1c1ccc(CO)cc1 | 0.403 |
| C[C@H]1Cc2c(-c3ccccc3)nc3c(c2CO1)CN(CCOc1ccccc1)CC3 | -1.97 |
| COCCCNC(=O)[C@@]1(CCS(=O)(=O)c2ccccc2)N=C(c2ccc(OCCCO)cc2)O[C@H]1c1ccccc1 | -0.44 |
| O=C1CCCC2OC12C(O)CCc1ccccc1 (configuration not stated) | -0.372 |
| COC(=O)CC=C[C@H](C)[C@@H](OCc1ccccc1Br)C(C)C | -0.553 |
| CO[C@H]1COC(=O)[C@@H]2CCCN2C(=O)[C@@H](C)COC(=O)CC=C[C@@H]1C | -0.0361 |
| CC(C)=CCCC(C)=CCON=C1[C@H]2CCn3c(=O)n(C)c(=O)n3[C@H]2[C@H](O)[C@@H]2O[C@H]12 | -0.777 |
| CN1C(=O)C2C=CC(C(O)C(c3ccccc3)c3ccccc3)N(NC(=O)OC(C)(C)C)C2C1=O (configuration not stated) | -4.58 |
| CCOC(=O)CCN1C(=O)[C@H]2[C@H]3[C@H](O)[C@H](O)CC(=NNC(=O)OCc4ccc(OC)cc4)[C@@H]3CC[C@H]2C1=O | 0.458 |
| CC(CCC(=O)OC[C@H]1O[C@H](C#Cc2ccccc2)C=C[C@@H]1Oc1ccc(C)cc1)=NO[C@@H](C)c1cn([C@H](CO)Cc2ccccc2)nn1 | 0.542 |

Assay: viability profiling in MM1S myeloma cells – cell-based, resazurin fluorescence, basal, 24 h, PK04 Diversity Set, profiling panel (AID 1174);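 further: MM1S multiple myeloma cell line; test concentration not given here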
Conditions: higher = more signal, called active from +8 up or from −8 down

| Compound | z-score |
| --- | --- |
| CC(C)OC(=O)C=C1C[C@@H](c2ccc(C#N)cc2)O[C@@H](c2ccc(C#N)cc2)O1 | -0.793 |
| CO[C@@H]1COC(=O)CC=C[C@@H](C)COC(=O)[C@H](COCc2ccccc2)NC(=O)CC=C[C@H]1C | 0.579 |
| CO[C@@H]1COC(=O)CC=C[C@@H](C)[C@@H]2C=C[C@H](O)[C@@H](COC(=O)CCC[C@H]1C)O2 | 0.492 |
| O=C1[C@H]2[C@H]3[C@H](O)[C@H](O)CC(=NO[C@@H]4O[C@H](CO)[C@@H](O)[C@H](O)[C@H]4O)[C@H]3CC[C@H]2C(=O)N1Cc1ccc2c(c1)OCO2 | 0.466 |
| C=CC[C@@H]1C=C[C@H](ON=Cc2ccc(C(=O)N3[C@H](c4ccc(C)cc4)[C@@H](C)CC[C@H]3C(=O)OC)cc2)[C@@H](CO)O1 | -0.435 |
| COCCOC(=O)N1C(=O)[C@@]2(c3cc(C#Cc4ccc(OC)cc4)ccc31)[C@H](c1ccc(O)cc1)N1[C@H](c3ccccc3)[C@H](c3ccccc3)OC(=O)[C@H]1[C@@H]2C(N)=O | -1.02 |
| CC(C)(C)N1CC=CC23O[C@@H]4C=CCCOC(=O)C4[C@H]2C(=O)N(CCCCCO)[C@@H]3C1=O (some centres not stated) | 0.287 |
| COCCOC(=O)N1C(=O)[C@@]2(c3cc(C#Cc4ccc(OC)cc4)ccc31)[C@H](C(=O)N1CCN(c3ncccn3)CC1)[C@H]1C(=O)O[C@H](c3ccccc3)[C@H](c3ccccc3)N1[C@@H]2c1ccc(OCCO)cc1 | 0.468 |
| COC(=O)[C@@H]1CC[C@H](C)[C@@H](c2ccc(C)cc2)N1C(=O)c1ccc(C=NOC(C)CN2CCCCc3nc(C)c(C)cc32)cc1 (some centres not stated) | -0.725 |
| CC(C)CON=C1[C@H]2CCn3c(=O)n(-c4ccccc4)c(=O)n3[C@H]2[C@H](O)[C@@H]2O[C@H]12 | -1.21 |
| COCC(=C=CC[C@@H](O)c1ccccc1OCCO)CCO | 0.599 |
| O=C1O[C@@H](c2ccccc2)[C@@H](c2ccccc2)N2[C@@H](c3ccc(OCCO)cc3)[C@]3(C(=O)Nc4ccc(C#CCCO)cc43)[C@@H](C(=O)N3CCCCCCC3)[C@H]12 | 0.605 |
| C#C[C@@H]1Oc2ccccc2S(=O)(=O)N2CCC[C@H]12 | -0.46 |
| CCCC[C@H]1OB(O)C[C@H]2C1=C(C)C[C@H]1C(=O)N(C)C(=O)[C@H]12 | -0.596 |
| O=C1[C@H]2[C@H]3[C@H](O)[C@H](O)CC(=NOC[C@@H](O)COCc4ccco4)[C@H]3CC[C@H]2C(=O)N1c1cccc(Oc2ccccc2)c1 | -0.654 |
| CC(C)[C@H](NC(=O)OC(C)(C)C)[C@@H](O)CC(=O)OC(C)(C)C | 0.351 |
| CO[C@H]1COC(=O)CC=C[C@H](C)[C@@H](NS(=O)(=O)c2ccc(C)cc2)COC(=O)CC=C[C@@H]1C | -0.31 |
| CCOC(=O)CCN1C(=O)[C@H]2[C@H]3[C@H](O)[C@H](O)CC(=O)[C@H]3CC[C@H]2C1=O | 0.552 |

| Compound | z-score |
| --- | --- |
| NC(=O)NCC#Cc1ccc2c(c1)[C@]1(C(=O)N2)[C@H](c2ccc(O)cc2)N2[C@H](c3ccccc3)[C@H](c3ccccc3)OC(=O)[C@H]2[C@@H]1C(=O)N1CCCCCCC1 | 0.949 |
| CCOC(=O)C[C@H]1[C@H](OC(=O)c2ccc(C(=O)c3ccccc3)cc2)[C@@H](NC(=O)c2ccc(-c3ccccc3)cc2)c2cc(OCCCO)ccc2N1C(=O)c1ccc2ccccc2n1 | 0.38 |
| O=C1[C@H]2[C@H]3[C@H](O)[C@H](O)CC(=NO[C@@H]4O[C@H](CO)[C@@H](O)[C@H](O)[C@H]4O)[C@@H]3CC[C@H]2C(=O)N1Cc1ccccc1 | 0.0897 |
| CC(C)(C)N1C(=O)[C@H]2[C@H]3[C@H](O)[C@H](O)CC(=NOCc4ccccc4)[C@@H]3CC[C@H]2C1=O | -0.637 |
| C[C@@H](c1ccccc1)N1C(=O)[C@H]2[C@H]3[C@H](O)C=CC(=O)[C@@H]3CC[C@H]2C1=O | 0.711 |
| CC(C)(C)N1C(=O)[C@H]2[C@H]3[C@H](O)[C@H](O)CC(=NO[C@@H]4O[C@H](CO)[C@@H](O)[C@H](O)[C@H]4O)[C@@H]3CC[C@H]2C1=O | -0.236 |
| CCOC(=O)NN=C1C[C@@H](O)[C@@H](O)[C@@H]2[C@@H]3C(=O)N(C(C)(C)C)C(=O)[C@@H]3CC[C@@H]12 | -0.387 |
| COC(=O)[C@H](C)NC(=O)CCC1CC(OC(=O)NCCc2ccc(F)cc2)CC2(CCCC(COC(=O)NCCc3ccc(Cl)cc3)O2)O1 (some centres not stated) | 0.349 |
| COc1ccccc1CN1C(=O)c2ccccc2[C@@H](C(=O)NCC(F)(F)F)[C@@H]1c1ccc(CO)cc1 | -1.15 |
| C[C@H]1Cc2c(-c3ccccc3)nc3c(c2CO1)CN(CCOc1ccccc1)CC3 | 0.0723 |
| COCCCNC(=O)[C@@]1(CCS(=O)(=O)c2ccccc2)N=C(c2ccc(OCCCO)cc2)O[C@H]1c1ccccc1 | 0.745 |
| O=C1CCCC2OC12C(O)CCc1ccccc1 (configuration not stated) | -0.397 |
| COC(=O)CC=C[C@H](C)[C@@H](OCc1ccccc1Br)C(C)C | -2.19 |
| CO[C@H]1COC(=O)[C@@H]2CCCN2C(=O)[C@@H](C)COC(=O)CC=C[C@@H]1C | 0.285 |
| CC(C)=CCCC(C)=CCON=C1[C@H]2CCn3c(=O)n(C)c(=O)n3[C@H]2[C@H](O)[C@@H]2O[C@H]12 | -2.63 |
| CN1C(=O)C2C=CC(C(O)C(c3ccccc3)c3ccccc3)N(NC(=O)OC(C)(C)C)C2C1=O (configuration not stated) | -0.861 |
| CCOC(=O)CCN1C(=O)[C@H]2[C@H]3[C@H](O)[C@H](O)CC(=NNC(=O)OCc4ccc(OC)cc4)[C@@H]3CC[C@H]2C1=O | -1.24 |
| CC(CCC(=O)OC[C@H]1O[C@H](C#Cc2ccccc2)C=C[C@@H]1Oc1ccc(C)cc1)=NO[C@@H](C)c1cn([C@H](CO)Cc2ccccc2)nn1 | 0.925 |
